Tests used:
ETS1 [1] = biological target: T1, ETS1 (UniProt P14921); experiment: ETS1 binding intensity (PBM fluorescence), ETS1 alone (arbitrary fluorescence units); higher = stronger binding; settings: ETS1 concentration 1 nM; RUNX1 concentration 0 nM
T1 sequence: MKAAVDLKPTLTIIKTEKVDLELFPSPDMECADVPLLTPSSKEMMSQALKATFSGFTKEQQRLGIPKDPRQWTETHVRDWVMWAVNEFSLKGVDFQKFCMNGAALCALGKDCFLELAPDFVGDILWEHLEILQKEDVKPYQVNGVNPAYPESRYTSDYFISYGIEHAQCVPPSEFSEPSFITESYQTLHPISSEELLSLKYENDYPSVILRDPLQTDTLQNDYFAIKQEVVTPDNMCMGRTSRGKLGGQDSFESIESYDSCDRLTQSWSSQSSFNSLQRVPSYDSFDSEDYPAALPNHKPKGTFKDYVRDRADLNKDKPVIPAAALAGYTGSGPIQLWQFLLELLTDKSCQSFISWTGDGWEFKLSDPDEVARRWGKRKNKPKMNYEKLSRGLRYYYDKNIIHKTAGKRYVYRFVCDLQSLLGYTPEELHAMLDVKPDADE

ETS1 [2] = biological target: T1, ETS1; experiment: ETS1 binding intensity (PBM fluorescence) in presence of RUNX1, normalised to ETS1-only experiment (arbitrary fluorescence units); higher = stronger binding; settings: ETS1 concentration 1 nM; RUNX1 concentration 25 nM

## AACAGCTTTTGTCCAGGATGTGGCTTCATAGCCTTG
ETS1 [1]
  ETS1 binding intensity: 1650
ETS1 [2]
  ETS1 binding intensity: 2340

## GAGGTTGGGAAGTTCTTCCTTTGGTCTGACCACAGT
ETS1 [1]
  ETS1 binding intensity: 453
ETS1 [2]
  ETS1 binding intensity: 596

## GCGCCCCGTCCTTCCGCAGCCCAACCGCCTCTTCCC
ETS1 [1]
  ETS1 binding intensity: 476
ETS1 [2]
  ETS1 binding intensity: 383

## GAGAATGAAGAGGAAATGTGGGGACAGACAGAACTG
ETS1 [1]
  ETS1 binding intensity: 1060
ETS1 [2]
  ETS1 binding intensity: 1170

## CACCCAAGGATATGCTTTTTTTTGGCAAGCCACATC
ETS1 [1]
  ETS1 binding intensity: 430
ETS1 [2]
  ETS1 binding intensity: 451

## TTCTTGTTTCCTGTCAAGGGAGGCTCTGACCACCTC
ETS1 [1]
  ETS1 binding intensity: 728
ETS1 [2]
  ETS1 binding intensity: 753

## TTTATCCTTATTTCCTGGCTTCGCCCACAAGCACAG
ETS1 [1]
  ETS1 binding intensity: 599
ETS1 [2]
  ETS1 binding intensity: 625

## TAAAGCGGAAGGGGCCGGCTCTGCGGCCTGGCCGCT
ETS1 [1]
  ETS1 binding intensity: 553
ETS1 [2]
  ETS1 binding intensity: 770

## TGCTGTTTCCTCTGCTGCCGAAGCGGTTTCTTCCAC
ETS1 [1]
  ETS1 binding intensity: 443
ETS1 [2]
  ETS1 binding intensity: 400

## TTTACGGGATGTAGGCGGCGGCGGCGGTAGTGGTAG
ETS1 [1]
  ETS1 binding intensity: 701
ETS1 [2]
  ETS1 binding intensity: 771

## ACGTAGACAGGAAAGTAATGTGGTTCAGGACTGAGT
ETS1 [1]
  ETS1 binding intensity: 746
ETS1 [2]
  ETS1 binding intensity: 766

## GCATGTTCAAAAGGATGTGGGTGCTTACCTAGTGCC
ETS1 [1]
  ETS1 binding intensity: 956
ETS1 [2]
  ETS1 binding intensity: 1230

## AAGGACCGACCCGTTTTCCGCCCGCAGCGGAGCTTG
ETS1 [1]
  ETS1 binding intensity: 439
ETS1 [2]
  ETS1 binding intensity: 457

## TCTCTTCTCCCCATCCGCCCGAGACCACAGCCACTC
ETS1 [1]
  ETS1 binding intensity: 509
ETS1 [2]
  ETS1 binding intensity: 507

## AGGAGAGGATGTTGCTTGAAGGTGTGGTCTCCTCCA
ETS1 [1]
  ETS1 binding intensity: 549
ETS1 [2]
  ETS1 binding intensity: 462

## GCGATACGAGACTTCCTGCGGGCTCGTGACATCAGC
ETS1 [1]
  ETS1 binding intensity: 518
ETS1 [2]
  ETS1 binding intensity: 650

## TTGGTGGCTTCCTGCCCAGGAGACCACACCCAGCTT
ETS1 [1]
  ETS1 binding intensity: 540
ETS1 [2]
  ETS1 binding intensity: 486

## CATCAAAAACAGAGGAAGCCACAGCAAATTGCTGCC
ETS1 [1]
  ETS1 binding intensity: 523
ETS1 [2]
  ETS1 binding intensity: 418

## GGTTGTGGAGTAGGATGTGGTGTCTAGCTTTCAGCA
ETS1 [1]
  ETS1 binding intensity: 588
ETS1 [2]
  ETS1 binding intensity: 568

## GCCTGAAGCAGAGGATGTGGCTTCTGGCCCTCCCCT
ETS1 [1]
  ETS1 binding intensity: 1460
ETS1 [2]
  ETS1 binding intensity: 1800

## ACGTCTTTATTTATCCTGTGGCTTCCCGACCCCCAC
ETS1 [1]
  ETS1 binding intensity: 537
ETS1 [2]
  ETS1 binding intensity: 576

## TGTGAGAAGCCGGATCCTGTGGTGACCCAGTGGCCT
ETS1 [1]
  ETS1 binding intensity: 409
ETS1 [2]
  ETS1 binding intensity: 479

## GCTTACGTCACGTCCGGCGCCTGCGGCCCACCCCTC
ETS1 [1]
  ETS1 binding intensity: 592
ETS1 [2]
  ETS1 binding intensity: 506

## TTCATCTACTTCCCGCCACACCCACAGAGAAGCCCA
ETS1 [1]
  ETS1 binding intensity: 469
ETS1 [2]
  ETS1 binding intensity: 377

## CCTGAGCGCCCGGAAGGAAGGCTGTGGTAGGTTGTC
ETS1 [1]
  ETS1 binding intensity: 1270
ETS1 [2]
  ETS1 binding intensity: 1570

## GCACCATCTCCCGACTTCCGCGGTGTCCCAGGTCCT
ETS1 [1]
  ETS1 binding intensity: 559
ETS1 [2]
  ETS1 binding intensity: 434

## CAGTGGCTTCCTCCCCACCTCCTACCACATTCAATG
ETS1 [1]
  ETS1 binding intensity: 517
ETS1 [2]
  ETS1 binding intensity: 467

## CCCTCTGAGACAGGATTTGCTTCCCACACAAGGCTA
ETS1 [1]
  ETS1 binding intensity: 495
ETS1 [2]
  ETS1 binding intensity: 629

## ATGACTCATTTCCTCACTCTCTACTCCCACAGAACC
ETS1 [1]
  ETS1 binding intensity: 606
ETS1 [2]
  ETS1 binding intensity: 464

## AGCGGCTCCTTCCGGCGGCGCGGGTTCCCTTCCCTC
ETS1 [1]
  ETS1 binding intensity: 624
ETS1 [2]
  ETS1 binding intensity: 581

## GGAGCGACGGAAGCACCTGAAGCGGTCTTTCCCCGA
ETS1 [1]
  ETS1 binding intensity: 514
ETS1 [2]
  ETS1 binding intensity: 349

## CGAAGAGGAAGCCCCTGTATCACCCCACAAGAAGCC
ETS1 [1]
  ETS1 binding intensity: 544
ETS1 [2]
  ETS1 binding intensity: 555

## TCCAGCCGGACGCGATGCCTGGAGGCTGCGGGCGCC
ETS1 [1]
  ETS1 binding intensity: 328
ETS1 [2]
  ETS1 binding intensity: 597

## CCCCGTTACGCCCATCCGGCTCCCGCATAGGGCGTC
ETS1 [1]
  ETS1 binding intensity: 442
ETS1 [2]
  ETS1 binding intensity: 402

## CAAGAATGAGAAAGGAAGCTGGCGGTTGGGCAGGTG
ETS1 [1]
  ETS1 binding intensity: 890
ETS1 [2]
  ETS1 binding intensity: 1260

## GGTCACATCCTTTCCCTTCTGTGTCTCAGCCGCAGT
ETS1 [1]
  ETS1 binding intensity: 421
ETS1 [2]
  ETS1 binding intensity: 449

## GCTGTAGGAAATGTTATTCGCCGCGGTCAGGACAGG
ETS1 [1]
  ETS1 binding intensity: 546
ETS1 [2]
  ETS1 binding intensity: 710

## CCAGGCGTTTCCGGGTTCCCGCGGTCCCGTCCCCCA
ETS1 [1]
  ETS1 binding intensity: 1340
ETS1 [2]
  ETS1 binding intensity: 1330

## TAAATACCTCACAGGAAATTTGAGGTTGGATGAGAT
ETS1 [1]
  ETS1 binding intensity: 2010
ETS1 [2]
  ETS1 binding intensity: 2320

## GTCCTCCAGGAAGCCCGCGCTAACCACCGTGCCTTT
ETS1 [1]
  ETS1 binding intensity: 420
ETS1 [2]
  ETS1 binding intensity: 688

## CCCGGTGCACCGGATCCGACCACACCCTGGGTGGGC
ETS1 [1]
  ETS1 binding intensity: 525
ETS1 [2]
  ETS1 binding intensity: 400

## GGGGAAGAGGAAGCTGTGTCCGCGGTGCAAGGGGTT
ETS1 [1]
  ETS1 binding intensity: 533
ETS1 [2]
  ETS1 binding intensity: 542

## CTCTTCTCAGGAAGGGGCTGTGGGATGTAGGATTCC
ETS1 [1]
  ETS1 binding intensity: 638
ETS1 [2]
  ETS1 binding intensity: 610

## AGGGAAGCGGCGGCGGAAGCCCCGCAGGAGGCCGGC
ETS1 [1]
  ETS1 binding intensity: 806
ETS1 [2]
  ETS1 binding intensity: 932

## CCTGTCTGCTTCCGCCCGGCTTCGGCCCACAGTCAA
ETS1 [1]
  ETS1 binding intensity: 511
ETS1 [2]
  ETS1 binding intensity: 441

## TCAAGAGGGTGTGGAGGAAGTGGGTTACAAGCACTT
ETS1 [1]
  ETS1 binding intensity: 1450
ETS1 [2]
  ETS1 binding intensity: 1940

## CGTTTCCTGTGGCTGCAGCTCTCCCCACCCACACAC
ETS1 [1]
  ETS1 binding intensity: 829
ETS1 [2]
  ETS1 binding intensity: 781

## TAACGCGAGAACTTCCTGCGGGCCACGCCCTCTTTC
ETS1 [1]
  ETS1 binding intensity: 571
ETS1 [2]
  ETS1 binding intensity: 462

## ATCAAAGAACGGATATTGCTGTGACACCGCGGGGAC
ETS1 [1]
  ETS1 binding intensity: 1380
ETS1 [2]
  ETS1 binding intensity: 1560

From the supplement of paper PMC10681739
